KDM5B inh: Primary screen for KDM5B Histone Demethylases FDH-coupled qHTS; Lysine-specific demethylase 5B (Homo sapiens), Q9UGL1; KDM5B demethylase, FDH-coupled NADH fluorescence (FDH is formaldehyde dehydrogenase); Potency, µM (titrated, usually from 57.7 µM), actives largely listed as inhibitors; 220,000 compounds, 2.6% hits; active means well fitted inhibition curve with a large enough effect; further: 0% is about no effect; nearly all actives have a fitted effect of over 70% in size
Target sequence (Q9UGL1 whole entry, looked up): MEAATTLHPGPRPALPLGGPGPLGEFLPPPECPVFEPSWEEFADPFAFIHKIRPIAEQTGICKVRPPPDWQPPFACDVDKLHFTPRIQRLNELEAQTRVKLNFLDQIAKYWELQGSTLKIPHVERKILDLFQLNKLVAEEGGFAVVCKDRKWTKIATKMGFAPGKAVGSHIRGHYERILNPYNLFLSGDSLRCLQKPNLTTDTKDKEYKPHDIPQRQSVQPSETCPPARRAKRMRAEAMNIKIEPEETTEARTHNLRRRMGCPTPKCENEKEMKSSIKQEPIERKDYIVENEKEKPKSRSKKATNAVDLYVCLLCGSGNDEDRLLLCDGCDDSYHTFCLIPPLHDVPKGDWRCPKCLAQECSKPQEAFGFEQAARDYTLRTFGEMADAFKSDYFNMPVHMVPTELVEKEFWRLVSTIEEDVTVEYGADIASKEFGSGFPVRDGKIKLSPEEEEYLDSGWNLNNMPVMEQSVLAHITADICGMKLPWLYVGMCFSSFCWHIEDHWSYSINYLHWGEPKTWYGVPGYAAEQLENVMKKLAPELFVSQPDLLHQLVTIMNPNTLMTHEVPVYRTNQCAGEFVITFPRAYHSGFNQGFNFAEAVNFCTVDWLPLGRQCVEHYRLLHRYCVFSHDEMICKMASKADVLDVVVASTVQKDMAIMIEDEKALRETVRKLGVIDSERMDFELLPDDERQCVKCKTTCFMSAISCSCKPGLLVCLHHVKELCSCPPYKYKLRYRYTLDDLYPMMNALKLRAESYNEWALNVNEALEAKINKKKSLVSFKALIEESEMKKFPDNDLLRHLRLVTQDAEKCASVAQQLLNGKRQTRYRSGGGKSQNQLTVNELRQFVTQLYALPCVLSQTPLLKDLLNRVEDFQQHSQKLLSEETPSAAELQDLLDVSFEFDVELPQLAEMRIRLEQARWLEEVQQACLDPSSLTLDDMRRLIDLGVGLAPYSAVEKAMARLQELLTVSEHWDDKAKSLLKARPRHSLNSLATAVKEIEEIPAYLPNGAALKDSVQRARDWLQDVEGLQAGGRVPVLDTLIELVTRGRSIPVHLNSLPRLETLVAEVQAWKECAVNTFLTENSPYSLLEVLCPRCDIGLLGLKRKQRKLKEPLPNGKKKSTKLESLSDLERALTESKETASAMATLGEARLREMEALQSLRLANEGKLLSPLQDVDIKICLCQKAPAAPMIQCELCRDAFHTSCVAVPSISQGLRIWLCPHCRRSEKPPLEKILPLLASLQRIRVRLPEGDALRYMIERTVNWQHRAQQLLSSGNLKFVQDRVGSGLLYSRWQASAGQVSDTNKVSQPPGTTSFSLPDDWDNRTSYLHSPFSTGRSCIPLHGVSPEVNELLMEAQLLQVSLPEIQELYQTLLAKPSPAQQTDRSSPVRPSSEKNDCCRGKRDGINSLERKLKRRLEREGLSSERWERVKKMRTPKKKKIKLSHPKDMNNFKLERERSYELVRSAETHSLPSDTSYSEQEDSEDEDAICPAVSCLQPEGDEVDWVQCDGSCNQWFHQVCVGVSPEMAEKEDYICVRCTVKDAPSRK
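qHTS format, multiple compound concentrations. Buffer 50 mM HEPES pH 7.5/0.01% Tween-20; 200 nM KDM5BΔAP final; 10 min compound preincubation; substrate-mix levels 12.5 µM peptide, 25 µM α-KG, 0.25 mM NAD⁺; 30 min RT; ΔRFU.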
The depositor's hits bear a star; i = inactive. This excerpt belongs to a sample that is enriched for hits. Potency means the concentration at half of the fitted maximal effect.

SMILES	KDM5B inh
Cc1ccc2c(=O)cc(C(=O)N3CCC(Cc4ccccc4)CC3)oc2c1C	i
COCCn1ccc2c(C3=CCOCC3)nc(-c3ccc4c(c3)CNC4=O)cc21	11µM*
COc1ccc(OCC2(C)COc3ccc(C(=O)NCC4CCOCC4)cc3N2)cc1 (centres undefined)	32µM*
CSc1ncccc1C(=O)N(Cc1nnc(-c2ccccc2Cl)o1)C(C)C	i
O=C(CCc1nnn2c1CN(C(=O)NCCc1ccccc1)CC2)N1CCCC1	i
O=C(NCCc1csc(-c2cccnc2)n1)C1NCCc2[nH]cnc21 (centres undefined)	13µM*
CCCCN1C(=O)C(O)(CC(=O)c2cccnc2)c2ccccc21 (centres undefined)	i
CN1C[C@H](C(=O)NCc2ccncc2)C[C@H]1c1cccc(C(F)(F)F)c1	i
O=C1NCCCCCCN(C(=O)c2ccco2)[C@H]2C[C@H](C(=O)N3CCN(c4ccccn4)CC3)C[C@@H]12	25µM*
Cc1noc(C)c1-c1cc2cc(CN(C)C)oc2c(NCc2cccnc2)n1	i
CC(C)CNC(=O)COC(=O)c1n[nH]c(=O)c2ccccc12	i
CCOc1ccc(-c2nc(C3CC(=O)N(c4ccc(F)c(Cl)c4)C3)no2)cc1OCC (centres undefined)	32µM*
Cc1ccccc1CC(=O)NCc1nnc2c(-c3nc(C(C)C)no3)cccn12	22µM*
O=C(CSc1ccc(Cl)cc1)NNC(=O)C1CCCc2ccccc21 (centres undefined)	i
O=C(NCc1cccc(C(F)(F)F)c1)c1cnc(-c2ccccc2)nc1-c1ccncc1	i
COc1ccc(/C=C(/C#N)C(=O)Nc2cccc3ncccc23)cc1OC	i
COc1ccc(-c2nc3ccccc3o2)cc1NC(=O)CC12CC3CC(CC(C3)C1)C2	i
CCC(C)NC(=O)Cc1ccc2c(c1)CCCC2 (centres undefined)	i
Cc1noc(-c2cccn3c(CNC(=O)c4cccc(Cl)c4)nnc23)n1	14µM*
COc1cc(/C=C/c2nc3cc(C)c(C)cc3s2)cc(OC)c1	i
CC1(C)Cc2c(sc3c2c2nc(Cc4ccccc4)nn2c(=O)n3CC(=O)c2ccccc2)CO1	i
CCN(CC)c1cc(CCC(=O)NCc2cc(OC)ccc2OC)ccn1	14µM*
N#Cc1ccc(CN2CCN(Cc3nnsc3Cl)CC2)cc1	i
COc1ncccc1-c1nc(-c2c(C)noc2C)cc2c1cc(C)n2CCN(C)C	i
O=C(NCCN1CCCCC1)c1ccc(N2CC3CC(C2)[C@H]2CCCC(=O)N2C3)nc1 (some centres undefined)	i
SMILES	KDM5B inh
Fc1ccc(-c2nnc(N3CCOCC3)c3ccccc23)cc1F	i
COC(=O)CNC(=O)Nc1c(-c2cccnc2)[nH]c2ccccc12	i
COc1cccc(CCC(=O)NCc2nnc3ccc(-c4ccccc4)nn23)c1	i
O=C(Nc1cc(Cl)c(Cl)cc1Cl)c1ccc(-c2ccccc2)cc1	i
O=C1c2cc(N3CCOCC3)nc(-c3ccccc3F)c2CN1CC(F)(F)F	32µM*
CCC(CC)C(CNc1ccc2nnnn2n1)N1CCCC1 (centres undefined)	i
CCCNC(=O)c1cccc(CNCc2ccsc2)c1	i
COCCN(C)C[C@@H]1CN(C(=O)c2nc(-c3ccccc3)[nH]c2C)C[C@@H]1CO	i
O=C(Nc1ccccc1)C1CCN(C(=O)c2ccc3ccccc3n2)CC1	i
COc1ccc(OCCN2CCN(C(=O)c3cc(C4CC4)nc4ccccc34)CC2)cc1	i
CC(C)C(=O)N1Cc2ccccc2CC2(CCCN(Cc3ccccc3)C2)C1 (centres undefined)	i
CN(Cc1ccccc1N1CCOCC1)C(=O)c1ccc2c(c1)S(=O)(=O)c1ccccc1C2=O	i
N#Cc1ccc(OCc2noc(-c3ccc(Cl)cc3)n2)c(Cl)c1	i
Cc1cn2nc(C(=O)N3CCN(c4ccccc4F)CC3)cc2c(N2CCCC2)n1	32µM*
CCCCn1nnc(NC(=O)COc2ccc(Cl)cc2Cl)n1	i
O=C1CC(c2nc(-c3cccs3)no2)CN1c1ccc(F)cc1 (centres undefined)	i
O=C(CSc1ncnc2nc[nH]c12)Nc1ccc(Cl)cc1	i
C=CCc1ccccc1OCCN(C)Cc1nc(C)ccc1O	i
CC1CCCCC1NC(=S)NC1CC1 (centres undefined)	i
CCCNC(=O)COc1ccccc1NC(C)=O	i
CCN(CC)CC[C@H]1CN(C(=O)Nc2ccccc2)CC[C@H]1CC(=O)O	i
COc1ccc(Cc2nc3nccc(-c4ccc(OC)cc4)n3n2)cc1	14µM*
CC(=O)Nc1ccc(C2(C(=O)NCc3ccc(C)o3)CCC2)cc1	i
Cc1ccc(C(=O)NC2CCC(C)CC2)cc1C (centres undefined)	i
CC(=O)N1CCC(Cc2noc(-c3ccccc3)n2)C1 (centres undefined)	i
SMILES	KDM5B inh
COc1ncc(-c2cc3c(nc2OC)nc(CCc2ccccc2)n3C)cn1	i
Cc1cc(C(=O)NC2CC2)c2c(C3CCCNC3)noc2n1 (centres undefined)	i
COc1ccc(C(=O)N2CCCCCCNC(=O)[C@@H]3CCC[C@@H]32)cc1	i
CCOc1ccc(NC(=O)CCc2c(C)c3ccc(C)cc3oc2=O)cc1	i
COCCN1C(=O)[C@@H]2C[C@@H](CN2Cc2ccc3ccccc3n2)Oc2ccccc21	32µM*
CC(C)NC(=O)C(C)Sc1nc(C(F)(F)F)nc2ccccc12 (centres undefined)	i
Cc1ccccc1OCC(=O)Nc1c(N2CCCC2)c2ccccc2oc1=O	i
Cc1ccc(-c2cc3c(=O)n(CCNC(=O)c4ccccc4F)ccn3n2)cc1C	20µM*
Cc1cccc(Oc2ccc(S(=O)(=O)N3CCCCC3)cc2NC(=O)c2ccncc2)c1	i
Cc1cc(=O)[nH]c2sc3c(C(F)(F)F)cc(=O)[nH]c3c12	i
CCC(=O)Nc1ccc(-c2csc(NCCOC)n2)cc1	i
CC(=O)NCC(=O)N1c2ccccc2CC1c1nc(C(C)C)no1 (centres undefined)	i
N#Cc1cccc(S(=O)(=O)Nc2c(NC3CCCC3)c3ccccc3oc2=O)c1	i
Cc1ccc(N2CCN(C(=O)c3noc(-c4ccc(F)cc4)n3)CC2)cc1	i
COc1cc(-c2ccc(C(F)(F)F)cn2)cc2c1OCCNC2	25µM*
COc1ccc(-c2noc(-c3ccc(S(=O)(=O)N4CCOCC4)o3)n2)cc1	i
O=C1N(C2CCOCC2)CCCC12CCN(c1ccc(Cl)cn1)C2 (centres undefined)	28µM*

Source: PubChem
